# Experimental data from PubChem BioAssay (EPA / NIEHS).
# Calls of active or inactive are those of the source. The calls were made as follows: active = hit-call score of the fitted dose curve at least 0.9, where 1 is the maximum; inactive = score below 0.9.
# Assays:
# [1] = ATG_CRE_CIS: Attagene CIS-FACTORIAL HepG2 Assay for human cAMP Responsive Element (CRE) binding protein 3 (AID 2282926); conditions: HepG2 CRE cis-reporter, Attagene multiplexed mRNA; actives raise or lower the signal
# How it was run: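 Liver-derived HepG2, transfected with a CRE-containing reporter panel, exposed 24 h; transcript levels sized and quantified by capillary electrophoresis of labelled amplicons; signal changes either way referenced to vehicle.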
# [2] = ATG_CMV_CIS: Attagene CIS-FACTORIAL HepG2 Assay for human CMV (Internal Marker) (AID 2282928); conditions: HepG2 CMV promoter reporter, transcription factor profiling; actives raise or lower the signal;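 also: endpoint acts as a background internal control marker rather than a target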
# How it was run: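 24 h chemical treatment, HepG2 with transient multi-reporter transfection; RNA → oligo(dT) RT → PCR → 6-FAM extension → HpaI digest → CE fluorescence. Bidirectional fit, DMSO negative control.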
# [3] = ATG_DR4_LXR_CIS: Attagene CIS-FACTORIAL HepG2 Assay for human Liver X Receptor (LXR), DR4 submotif (AID 2282929); conditions: HepG2 Attagene DR4 cis-reporter, mRNA transcription; actives raise or lower the signal
# How it was run: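 HepG2 cells transiently transfected with cis-promoter-driven multiplexed reporter units (DR4 element) were dosed for 24 h. Reporter mRNA was quantified by RT-PCR, fluorescent primer extension, HpaI digestion and capillary electrophoresis; bidirectional fitting versus DMSO baseline.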
# [4] = target: Aryl hydrocarbon receptor (Homo sapiens) (UniProt P35869); experiment: ATG_Ahr_CIS: Attagene CIS-FACTORIAL HepG2 Assay for human Aryl Hydrocarbon Receptor (Ahr) (AID 2282930); conditions: HepG2 AhR cis-factorial reporter transcription; actives raise or lower the signal
# Chain of Aryl hydrocarbon receptor (Homo sapiens) (P35869 whole entry, looked up): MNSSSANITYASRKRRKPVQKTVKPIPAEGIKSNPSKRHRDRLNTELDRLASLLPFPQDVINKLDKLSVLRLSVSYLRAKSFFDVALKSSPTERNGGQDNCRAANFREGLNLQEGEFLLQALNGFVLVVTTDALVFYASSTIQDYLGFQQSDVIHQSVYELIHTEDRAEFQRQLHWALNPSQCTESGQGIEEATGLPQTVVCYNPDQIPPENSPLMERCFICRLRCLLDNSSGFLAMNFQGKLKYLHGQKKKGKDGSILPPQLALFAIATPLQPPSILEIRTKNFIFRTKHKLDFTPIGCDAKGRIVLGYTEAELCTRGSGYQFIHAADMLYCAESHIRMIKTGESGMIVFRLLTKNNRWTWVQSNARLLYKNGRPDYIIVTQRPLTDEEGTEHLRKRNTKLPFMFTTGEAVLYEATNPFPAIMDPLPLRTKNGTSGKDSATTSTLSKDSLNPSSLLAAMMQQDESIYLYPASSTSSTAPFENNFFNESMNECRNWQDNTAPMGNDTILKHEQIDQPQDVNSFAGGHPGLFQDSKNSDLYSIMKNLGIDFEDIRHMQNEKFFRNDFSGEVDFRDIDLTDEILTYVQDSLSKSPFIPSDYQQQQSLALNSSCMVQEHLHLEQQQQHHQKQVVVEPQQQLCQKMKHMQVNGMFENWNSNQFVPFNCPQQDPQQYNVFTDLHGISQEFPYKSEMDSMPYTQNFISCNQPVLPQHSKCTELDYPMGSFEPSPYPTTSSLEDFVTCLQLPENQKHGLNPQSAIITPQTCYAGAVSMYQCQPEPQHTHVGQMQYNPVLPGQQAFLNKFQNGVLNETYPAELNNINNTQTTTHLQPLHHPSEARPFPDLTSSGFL
# How it was run: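 Values derive from bidirectional fitting against DMSO negative control. Underlying signal: cis-element reporter mRNA in transiently transfected HepG2, harvested 24 h post-dose and measured by RT-PCR plus capillary electrophoresis.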
# [5] = ATG_AP_1_CIS: Attagene CIS-FACTORIAL HepG2 Assay for human Activator Protein 1 (AP-1) (AID 2282931); conditions: HepG2 Attagene cis-factorial AP-1 reporter mRNA; actives raise or lower the signal
# How it was run: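 HepG2 cells transiently transfected with cis-element-driven multiplex reporter units; 24 h compound exposure. Reporter mRNA quantified by RT-PCR, FAM-labelled fragments resolved by capillary electrophoresis; bidirectional fit versus DMSO baseline.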
# [6] = ATG_AP_2_CIS: Attagene CIS-FACTORIAL HepG2 Assay for human Activator Protein 2 (AP-2) (AID 2282932); conditions: HepG2 AP-2 cis-reporter, Attagene transcription factor profiling; actives raise or lower the signal
# How it was run: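 Assay in transfected HepG2 with promoter-regulated reporters, 24 h incubation after dosing. Signal is reporter mRNA fluorescence (RT-PCR, capillary electrophoresis), analysed for both increases and decreases relative to DMSO controls.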
# [7] = target: Transcription factor E2F1 (Homo sapiens) (UniProt Q01094); experiment: ATG_E2F_CIS: Attagene CIS-FACTORIAL HepG2 Assay for human E2F Transcription Factor 1 (AID 2282935); conditions: HepG2 Attagene cis-reporter, E2F reporter RNA transcripts; actives raise or lower the signal
# Chain of Transcription factor E2F1 (Homo sapiens) (Q01094 whole entry, looked up): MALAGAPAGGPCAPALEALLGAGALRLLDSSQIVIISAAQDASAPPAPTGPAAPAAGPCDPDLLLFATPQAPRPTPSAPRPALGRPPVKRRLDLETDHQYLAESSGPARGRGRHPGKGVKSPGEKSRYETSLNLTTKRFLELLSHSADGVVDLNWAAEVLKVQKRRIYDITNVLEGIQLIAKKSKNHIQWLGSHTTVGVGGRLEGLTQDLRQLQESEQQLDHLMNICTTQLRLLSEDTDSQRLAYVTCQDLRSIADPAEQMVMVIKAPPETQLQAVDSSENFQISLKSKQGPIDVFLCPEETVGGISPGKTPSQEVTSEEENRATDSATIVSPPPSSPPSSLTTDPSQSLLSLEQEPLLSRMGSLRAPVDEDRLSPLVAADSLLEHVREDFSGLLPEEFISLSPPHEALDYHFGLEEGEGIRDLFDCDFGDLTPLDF
# How it was run: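 In this cis-factorial format, endogenous factor activity drives transfected reporters in HepG2; transcripts collected at 24 h are quantified by fluorescence after RT-PCR and capillary separation.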
# [8] = ATG_E_Box_CIS: Attagene CIS-FACTORIAL HepG2 Assay for human Enhancer Box (E-box) (AID 2282936); conditions: HepG2 E-box cis-reporter transcription, actives raise or lower the signal
# How it was run: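 Measured 24 h post-dosing in HepG2 cells transfected with multiple cis-regulated reporter units, signal being reporter mRNA induction detected by fluorescent RT-PCR with capillary electrophoresis; gain or loss fitted against DMSO.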
# [9] = ATG_M_61_CIS: Attagene CIS-FACTORIAL HepG2 Assay for M61 Transcription Factor (Internal Marker) (AID 2282937); conditions: HepG2 Attagene CIS-FACTORIAL M61 internal marker reporter; actives raise or lower the signal
# How it was run: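 HepG2 cells transiently transfected with cis-element-driven multiple reporter transcription units, dosed for 24 h. Reporter mRNA measured by RT-PCR, 6-FAM primer-extension labelling, HpaI digestion and capillary electrophoresis; bidirectional fit versus DMSO baseline.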
# [10] = ATG_EGR_CIS: Attagene CIS-FACTORIAL HepG2 Assay for human Early Growth Response 1 (EGR1) (AID 2282938); conditions: HepG2 Attagene CIS-FACTORIAL EGR reporter mRNA; actives raise or lower the signal
# How it was run: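 HepG2 cells transiently transfected with cis-promoter-driven multiplexed reporter transcription units; reporter mRNA measured 24 h after compound dosing by RT-PCR, 6-FAM primer extension, HpaI digestion and capillary electrophoresis. Bidirectional fit versus DMSO baseline.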
# [11] = ATG_M_19_CIS: Attagene CIS-FACTORIAL HepG2 Assay for M19 Transcription Factor (Internal Marker) (AID 2282939); conditions: HepG2 Attagene CIS-FACTORIAL M19 internal marker reporter; actives raise or lower the signal
# How it was run: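 HepG2, MRTU transient transfection, 24 h dosing. Total RNA → RT-PCR → 6-FAM primer extension → HpaI digest → CE fluorescence. Bidirectional curve fit, DMSO negative control.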
# [12] = ATG_ERE_CIS: Attagene CIS-FACTORIAL HepG2 Assay for Estrogen Response Element (ERE) (AID 2282940); conditions: HepG2 ERE cis-reporter, Attagene RNA transcript; actives raise or lower the signal
# How it was run: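 After a 24 h chemical treatment, RNA from reporter-transfected HepG2 cells is reverse-transcribed, PCR-amplified and fluorescently labelled. Fragments separated by capillary electrophoresis give reporter signal; DMSO serves as negative control.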
# [13] = ATG_Ets_CIS: Attagene CIS-FACTORIAL HepG2 Assay for human Erythroblast Transformation Specific (ETS) (AID 2282941); conditions: HepG2 ETS cis-reporter transcription, actives raise or lower the signal
# How it was run: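 Cis-regulated reporter mRNA induction in HepG2 (transient transfection), 24 h exposure, RT-PCR plus capillary electrophoresis detection; DMSO serves as negative control and baseline.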
# [14] = target: Hepatocyte nuclear factor 3-beta (Homo sapiens) (UniProt Q9Y261); experiment: ATG_FoxA2_CIS: Attagene CIS-FACTORIAL HepG2 Assay for human Forkhead box A2 (FOXA2) (AID 2282942); conditions: HepG2 cis-reporter transcription factor activity, 24 h; actives raise or lower the signal
# Chain of Hepatocyte nuclear factor 3-beta (Homo sapiens) (Q9Y261 whole entry, looked up): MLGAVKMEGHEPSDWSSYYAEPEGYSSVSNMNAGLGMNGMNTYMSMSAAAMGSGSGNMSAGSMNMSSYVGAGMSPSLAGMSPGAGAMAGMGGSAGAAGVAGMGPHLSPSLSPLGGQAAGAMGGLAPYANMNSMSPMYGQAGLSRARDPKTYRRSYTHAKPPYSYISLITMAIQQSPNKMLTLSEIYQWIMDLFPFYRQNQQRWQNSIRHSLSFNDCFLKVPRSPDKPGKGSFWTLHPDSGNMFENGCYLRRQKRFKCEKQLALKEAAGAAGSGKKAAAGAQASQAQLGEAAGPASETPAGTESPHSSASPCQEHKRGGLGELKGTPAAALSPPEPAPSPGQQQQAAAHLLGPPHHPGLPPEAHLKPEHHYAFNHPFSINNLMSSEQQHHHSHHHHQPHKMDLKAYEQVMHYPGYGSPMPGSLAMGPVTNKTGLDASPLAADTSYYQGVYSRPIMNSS
# How it was run: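 HepG2 cells transiently transfected with multiple cis-regulated reporter transcription units, dosed for 24 h. Reporter mRNA measured by RT-PCR, 6-FAM labelling, HpaI digestion and capillary electrophoresis; bidirectional fitting against DMSO baseline.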
# [15] = ATG_FoxO_CIS: Attagene CIS-FACTORIAL HepG2 Assay for human Forkhead box O (FoxO) (AID 2282943); conditions: HepG2 Attagene cis-reporter, FoxO element, mRNA; actives raise or lower the signal
# How it was run: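 Values reflect reporter mRNA induction or loss in HepG2 cells 24 h post-dosing, fitted bidirectionally with DMSO as negative control and baseline. Detection used RT-PCR and fluorescence capillary electrophoresis.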
# [16] = ATG_GATA_CIS: Attagene CIS-FACTORIAL HepG2 Assay for human GATA Binding Protein (AID 2282944); conditions: HepG2 GATA cis-element reporter, Attagene multiplex mRNA; actives raise or lower the signal
# How it was run: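 Cells: HepG2, transiently transfected with cis-regulated reporter transcription units. Exposure: 24 h. Detection: RT-PCR plus capillary electrophoresis of FAM-labeled fragments. Analysis: bidirectional, DMSO as baseline.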
# [17] = ATG_GLI_CIS: Attagene CIS-FACTORIAL HepG2 Assay for human Zinc Finger Protein GLI1 (AID 2282945); conditions: HepG2, Attagene cis-factorial reporter mRNA, GLI element; actives raise or lower the signal
# How it was run: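 HepG2 cells transiently transfected with cis-promoter multiplexed reporter units report endogenous transcription factor activity. After 24 h chemical exposure, reporter mRNA was quantified by RT-PCR, 6-FAM labelling, HpaI digestion and capillary electrophoresis, with bidirectional fitting against DMSO.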
# [18] = ATG_BRE_CIS: Attagene CIS-FACTORIAL HepG2 Assay for human Bone Morphogenetic Protein (BMP) Response Element (BRE) (AID 2282933); conditions: HepG2 BMP response element reporter, Attagene transcription factor profiling; actives raise or lower the signal
# How it was run: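 Fluorescence-labelled reporter cDNA fragments, separated by capillary electrophoresis, gave the signal for this component of a 52-readout multiplex. HepG2 cells were transfected, exposed to chemicals for 24 h, and compared with DMSO using bidirectional fitting.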
# [19] = target: Retinoic acid receptor alpha (Homo sapiens) (UniProt P10276); experiment: ATG_DR5_RAR_CIS: Attagene CIS-FACTORIAL HepG2 Assay for human Retinoic Acid Receptor Alpha (RARE), DR5 submotif (AID 2282934); conditions: HepG2 Attagene cis-factorial RARE DR5 reporter, mRNA; actives raise or lower the signal
# Chain of Retinoic acid receptor alpha (Homo sapiens) (P10276 whole entry, looked up): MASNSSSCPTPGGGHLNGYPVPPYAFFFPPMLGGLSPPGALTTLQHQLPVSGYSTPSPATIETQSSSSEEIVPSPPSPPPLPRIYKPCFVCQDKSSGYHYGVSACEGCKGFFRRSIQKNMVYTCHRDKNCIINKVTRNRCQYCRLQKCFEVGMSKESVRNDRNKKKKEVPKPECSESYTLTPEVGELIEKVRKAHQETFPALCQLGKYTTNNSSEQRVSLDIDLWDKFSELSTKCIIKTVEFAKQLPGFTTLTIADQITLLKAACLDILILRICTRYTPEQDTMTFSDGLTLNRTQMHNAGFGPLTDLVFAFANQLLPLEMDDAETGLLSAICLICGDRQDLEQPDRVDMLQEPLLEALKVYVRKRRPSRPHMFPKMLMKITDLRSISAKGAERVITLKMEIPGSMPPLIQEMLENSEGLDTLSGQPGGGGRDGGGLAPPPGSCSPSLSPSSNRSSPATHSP
# How it was run: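 Endpoint fitted in both directions relative to DMSO as negative control. It reflects DR5 cis-element reporter mRNA induction in transiently transfected HepG2 cells, measured 24 h after dosing through RT-PCR and fluorescent capillary electrophoresis.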
SMILES,outcome [1],outcome [2],outcome [3],outcome [4],outcome [5],outcome [6],outcome [7],outcome [8],outcome [9],outcome [10],outcome [11],outcome [12],outcome [13],outcome [14],outcome [15],outcome [16],outcome [17],outcome [18],outcome [19],AC50 [4]
CCC/C=C/C=O,inactive,inactive,inactive,inactive,inactive,inactive,inactive,inactive,inactive,inactive,inactive,inactive,inactive,inactive,inactive,inactive,inactive,,,
C=O,inactive,inactive,,inactive,,inactive,inactive,inactive,inactive,inactive,inactive,,inactive,inactive,inactive,,inactive,inactive,inactive,
Nc1cc([N+](=O)[O-])ccc1O,inactive,inactive,inactive,,inactive,inactive,inactive,inactive,inactive,,inactive,,inactive,inactive,inactive,,inactive,inactive,,100 µM (active)
Nc1ccc(S(N)(=O)=O)cc1,inactive,inactive,inactive,inactive,,inactive,inactive,inactive,inactive,inactive,inactive,,inactive,inactive,inactive,inactive,inactive,,,
